The results in this text go back to PubChem BioAssay (EPA / NIEHS).

The target in test [1] is Bile acid receptor (Homo sapiens) (UniProt Q96RI1). As to the kind of experiment: ATG_FXR_TRANS: Attagene TRANS-FACTORIAL HepG2 Assay for Farnesoid X Receptor (FXR) (AID 2282979).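 Further: hits raise reporter mRNA above DMSO so AC50 marks FXR activation.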 The settings on record: HepG2 Attagene TRANS FXR-GAL4 reporter transcription. Put shortly:
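Reporter transcripts from transfected HepG2 cells were measured 24 h after dosing, using RT-PCR with capillary electrophoresis of 6-FAM-labelled fragments. The read-out reflects activity of exogenous FXR-Gal4 chimera on GAL4-UAS units, with induction relative to DMSO.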

Test [2] deals with Estrogen receptor beta (Homo sapiens) (UniProt Q92731). As to the kind of experiment: OT_ER_ERbERb_0480: Odyssey Thera (OT) 8-hour HEK293T Protein-Complementation Assay for Estrogen Receptor-beta/-beta Homodimer (AID 2283357). Put shortly:
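ER-beta LBD homodimer PCA stably expressed in HEK293T; 8 h compound exposure, then formaldehyde fixation and Draq5 staining. Gain in nuclear/cytoplasmic fluorescence intensity versus DMSO vehicle, read on laser scanning cytometer.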

For test [3] the target is unchanged. Nature of the test: OT_ER_ERbERb_1440: Odyssey Thera (OT) 24-hour HEK293T Protein-Complementation Assay for Estrogen Receptor-beta/-beta Homodimer (AID 2283380).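 Further: scored as signal increase over DMSO baseline for both agonists and antagonists.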 The gist of the method: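 Fluorescence increase, nuclear for agonists or whole-cell for antagonists, relative to DMSO vehicle, quantified by laser scanning cytometer after fixation and Draq5 staining. Readout from 24 h treatment of HEK293T cells carrying complementation-paired ER beta LBD (aa 310-547).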

For test [4], the target named is Retinoic acid receptor RXR-alpha (Homo sapiens) (UniProt P19793). As to the kind of experiment: OT_NURR1_NURR1RXRa_0480: Odyssey Thera (OT) 8-hour HEK293T Protein Complementation Assay for Nurr1/retinoid X receptor (RXR) (AID 2283385). The gist of the method:
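Read-out: fluorescence from protein-fragment complementation between Nurr1 and RXRα in human HEK293T cells, 8 h after dosing. DMSO served as negative control; increased signal counted as activity.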

For test [5] the target is unchanged. As to the kind of experiment: OT_NURR1_NURR1RXRa_1440: Odyssey Thera (OT) 24-hour HEK293T Protein Complementation Assay for Nurr1/retinoid X receptor (RXR) (AID 2283386). Put shortly:
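Fluorescence PCA read-out; HEK293T; 24 h post-dose; bait/prey fused to reporter fragments; gain-of-signal fit vs DMSO negative control.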

Test [6] is described as follows: ACEA_AR_agonist_AUC_viability: ACEA Biosciences xCELLigence Real-Time Cell Analysis on Androgen Receptor Agonism for Viability (AID 2283775). The gist of the method: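 Viability endpoint from xCELLigence impedance in 22Rv1 prostate cells at 80 h. Eight-point series, 100 uM maximum final.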
The nature of test [7]: ACEA_AR_antagonist_AUC_viability: ACEA Biosciences xCELLigence Real-Time Cell Analysis on Androgen Receptor Antagonism for Viability (AID 2283776).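 Further: 22Rv1 human prostate cancer cells growing on impedance electrode plates; hits lower the growth signal relative to DMSO meaning cytotoxicity.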 Put shortly: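 Impedance read-out (RT-CES): area under growth curve at 80 h post-dose, loss of signal scored vs DMSO baseline. 22Rv1 cells; 8-pt 1:4 series, top 100 uM final, ≤0.5% DMSO; biological duplicate.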
Test [8] can be described thus: CCTE_Harrill_HTTr_Viability_MCF7: CCTE's 6-hour Cell Viability Assessment for the High-Throughput Transcriptomics (HTTr) Platform, in MCF-7 cells cultured in DMEM + 10% fetal bovine serum, Harrill Lab (AID 2284010; active means hit-call score of the fitted dose curve at least 0.9, where 1 is the maximum; inactive means score below 0.9). Put shortly:
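PI exclusion, high-content imaging; 8-pt dilution series, 6 h exposure; bidirectional fit vs DMSO (neg. ctrl/baseline); gain of signal = loss of membrane integrity.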

The target in test [9] is Peroxisome proliferator-activated receptor gamma (Homo sapiens) (UniProt P37231). As to the kind of experiment: OT_PPARg_PPARgSRC1_1440: Odyssey Thera (OT) 24-hour Protein-Complementation Assay for Peroxisome Proliferator-activated Receptor Gamma/ SRC-1 Co-activator (AID 2283388).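 Further: nuclear to cytoplasmic ratio of reconstituted Venus YFP fluorescence in fixed imaged cells.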 Put shortly:
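Readout is the 488 nm N/C fluorescence ratio from fixed, Draq5-stained HEK293T cells after 24 h compound exposure. Cells carried transiently transfected PPARg and SRC-1 fused to Venus fragments, transfected 48 h before treatment.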

Test [10] can be described thus: ACEA_ER_AUC_viability: ACEA Biosciences xCELLigence Real-Time Cell Analysis on Estrogen Receptor Agonism for Viability (AID 2283782).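 Further: hit means loss of impedance signal meaning reduced cell growth or viability.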 The gist of the method:
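Viability endpoint: reduced impedance area under the curve relative to DMSO, recorded by real-time electrode sensing over ~80 h of continuous exposure. Duplicate plates of T47D in hormone-depleted medium; eight concentrations, 1:4 dilutions, 100 uM maximum.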

The nature of test [11]: ATG_ERE_CIS: Attagene CIS-FACTORIAL HepG2 Assay for Estrogen Response Element (ERE) (AID 2282940; active means hit-call score of the fitted dose curve at least 0.9, where 1 is the maximum; inactive means score below 0.9). The following applies: HepG2 ERE cis-reporter, Attagene RNA transcript; actives raise or lower the signal. The gist of the method:
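Measuring endogenous transcription factor output, the assay doses transfected HepG2 cells for 24 hours and quantifies reporter transcripts by fluorescent RT-PCR and capillary electrophoresis, with DMSO as baseline.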

For test [12], the target named is Steroid hormone receptor ERR1 (Homo sapiens) (UniProt P11474). As to the kind of experiment: ATG_ERRa_TRANS: Attagene TRANS-FACTORIAL HepG2 Assay for human Estrogen-Related Receptor alpha (ERRa) (AID 2282971). The settings on record: HepG2 Attagene TRANS reporter, ERRa transactivation. Put shortly:
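Reporter transcripts from ERRa-Gal4 chimera activity measured in transiently transfected human HepG2 cells 24 hours after dosing, using RT-PCR with 6-FAM primer extension, HpaI digestion and capillary electrophoresis; DMSO is baseline.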

The nature of test [13]: BSK_3C_uPAR: BioMAP Diversity Plus: 3C Assay for Urokinase-type plasminogen activator receptor (uPAR) Biomarker Activity (AID 2282998; active means hit-call score of the fitted dose curve at least 0.9, where 1 is the maximum; inactive means score below 0.9). The settings on record: BioMAP 3C HUVEC, uPAR biomarker ELISA; actives raise or lower the signal. The gist of the method:
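Readout: ELISA for surface uPAR. System: human umbilical vein endothelial primary cells, 24 h after chemical exposure. Analysis: bidirectional fit, DMSO baseline.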
(An ELISA detects its analyte on a solid surface through an enzyme-linked reagent.)

Read-out in test [14]: Monocyte Chemoattractant Protein-1 (MCP1), CCL2 (gene 6347)
As to the kind of experiment: BSK_4H_MCP1: BioMAP Diversity Plus: 4H Assay for Monocyte Chemoattractant Protein-1 (MCP1) Biomarker Activity (AID 2283018; active means hit-call score of the fitted dose curve at least 0.9, where 1 is the maximum; inactive means score below 0.9). The following applies: primary human endothelial cells (HUVEC); actives raise or lower the signal. The gist of the method: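 HUVEC primary cells, 24 h post-dose, MCP-1 by ELISA. Gain or loss of signal fitted bidirectionally vs DMSO baseline. Cytotoxicity: SRB stain (0.1% after 10% TCA fixation), read 560 nm, parallel cultures.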

Read-out in test [15]: Monokine induced gamma interferon (MIG), CXCL9 (gene 4283)
As to the kind of experiment: BSK_3C_MIG: BioMAP Diversity Plus: 3C Assay for Monokine induced gamma interferon (MIG) Biomarker Activity (AID 2283021; active means hit-call score of the fitted dose curve at least 0.9, where 1 is the maximum; inactive means score below 0.9;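 on AC50: MIG protein level measured by immunoassay in the treated endothelial cultures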). The following applies: primary human endothelial cells (HUVEC); actives raise or lower the signal. The gist of the method:
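HUVEC, 3C system; 24 h chemical exposure; MIG by ELISA; bidirectional fit vs DMSO baseline.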

Read-out in test [16]: Urokinase-type plasminogen activator receptor (uPAR), PLAUR (gene 5329)
Nature of the test: BSK_4H_uPAR: BioMAP Diversity Plus: 4H Assay for Urokinase-type plasminogen activator receptor (uPAR) Biomarker Activity (AID 2283030; active means hit-call score of the fitted dose curve at least 0.9, where 1 is the maximum; inactive means score below 0.9). The following applies: primary human endothelial cells (HUVEC); actives raise or lower the signal. The gist of the method: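 uPAR level read by ELISA on HUVEC cultures (BioMAP 4H) 24 h post-dosing, analyzed for gain or loss relative to DMSO. Parallel SRB staining assessed overt cytotoxicity.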

Read-out in test [17]: Plasminogen activator inhibitor-1 (PAI1), SERPINE1 (gene 5054)
As to the kind of experiment: BSK_BE3C_PAI1: BioMAP Diversity Plus: BE3C Assay for Plasminogen activator inhibitor-1 (PAI1) Biomarker Activity (AID 2283037; active means hit-call score of the fitted dose curve at least 0.9, where 1 is the maximum; inactive means score below 0.9). The following applies: primary human bronchial epithelial cells; actives raise or lower the signal. Put shortly:
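ELISA read-out of PAI-1 from human bronchial epithelial primary cells, 24 h post-dosing; bidirectional curve fit vs DMSO baseline, gain or loss of signal scored.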

Read-out in test [18]: Tissue plasminogen activator (tPA), PLAT (gene 5327)
Nature of the test: BSK_BE3C_tPA: BioMAP Diversity Plus: BE3C Assay for Tissue plasminogen activator (tPA) Biomarker Activity (AID 2283041; active means hit-call score of the fitted dose curve at least 0.9, where 1 is the maximum; inactive means score below 0.9;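 on outcome: tPA level quantified by ELISA one day after compound addition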). The settings on record: primary human bronchial epithelial cells; actives raise or lower the signal. The gist of the method: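 ELISA read-out of tPA on human primary bronchial epithelial cells, 24 h post-dosing; bidirectional fit vs DMSO negative control/baseline.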

Read-out in test [19]: Thrombomodulin, THBD (gene 7056)
Nature of the test: BSK_CASM3C_Thrombomodulin: BioMAP Diversity Plus: CASM3C Assay for Thrombomodulin Biomarker Activity (AID 2283051; active means hit-call score of the fitted dose curve at least 0.9, where 1 is the maximum; inactive means score below 0.9;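 further: thrombomodulin protein level measured by ELISA 24 h after dosing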). The settings on record: primary human coronary artery smooth muscle cells; actives raise or lower the signal.

The target of test [20] is Estrogen-related receptor gamma (Homo sapiens) (UniProt P62508). Nature of the test: ATG_ERRg_TRANS: Attagene TRANS-FACTORIAL HepG2 Assay for human Estrogen-Related Receptor gamma (ERRg) (AID 2282977).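 Further: hits increase reporter signal over DMSO so potencies reflect activators.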 The settings on record: HepG2 Attagene TRANS reporter, ERRg transactivation. Put shortly: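 Readout: fluorescent reporter-mRNA fragments resolved by capillary electrophoresis after RT-PCR and HpaI cut. Cells: transiently transfected HepG2 carrying GAL4-UAS reporters driven by exogenous NR-Gal4 chimeras, dosed 24 h. Activity fitted upward relative to DMSO baseline.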

Values joined by “and” are separate entries in the source; they are usually repeats but may differ in a detail not shown here. Equal entries are not always repeated. Records with an inconclusive call do not appear. Some structures have more than one record in an assay (separate samples or runs), and their calls can disagree. Active and inactive are the calls of the source. How the source made its calls, unless noted: active means hit-call score of the fitted dose curve at least 0.9, where 1 is the maximum; inconclusive means response in the unintended direction; inactive means score below 0.9.

Chain of Retinoic acid receptor RXR-alpha (Homo sapiens) (P19793 whole entry, looked up, the tested form may be a part): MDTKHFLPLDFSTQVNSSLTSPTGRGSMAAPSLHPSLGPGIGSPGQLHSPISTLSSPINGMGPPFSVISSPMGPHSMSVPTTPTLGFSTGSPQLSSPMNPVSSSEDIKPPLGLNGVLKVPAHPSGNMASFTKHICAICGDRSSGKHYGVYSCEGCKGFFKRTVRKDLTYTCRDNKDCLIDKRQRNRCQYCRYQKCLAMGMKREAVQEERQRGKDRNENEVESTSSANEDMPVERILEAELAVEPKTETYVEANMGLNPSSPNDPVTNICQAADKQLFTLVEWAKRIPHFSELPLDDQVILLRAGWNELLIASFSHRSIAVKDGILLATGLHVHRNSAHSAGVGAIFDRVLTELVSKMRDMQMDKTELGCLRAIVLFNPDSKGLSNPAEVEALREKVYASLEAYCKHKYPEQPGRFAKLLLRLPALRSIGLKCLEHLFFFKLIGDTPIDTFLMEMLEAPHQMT
Chain of Estrogen receptor beta (Homo sapiens) (Q92731 whole entry, looked up, the tested form may be a part): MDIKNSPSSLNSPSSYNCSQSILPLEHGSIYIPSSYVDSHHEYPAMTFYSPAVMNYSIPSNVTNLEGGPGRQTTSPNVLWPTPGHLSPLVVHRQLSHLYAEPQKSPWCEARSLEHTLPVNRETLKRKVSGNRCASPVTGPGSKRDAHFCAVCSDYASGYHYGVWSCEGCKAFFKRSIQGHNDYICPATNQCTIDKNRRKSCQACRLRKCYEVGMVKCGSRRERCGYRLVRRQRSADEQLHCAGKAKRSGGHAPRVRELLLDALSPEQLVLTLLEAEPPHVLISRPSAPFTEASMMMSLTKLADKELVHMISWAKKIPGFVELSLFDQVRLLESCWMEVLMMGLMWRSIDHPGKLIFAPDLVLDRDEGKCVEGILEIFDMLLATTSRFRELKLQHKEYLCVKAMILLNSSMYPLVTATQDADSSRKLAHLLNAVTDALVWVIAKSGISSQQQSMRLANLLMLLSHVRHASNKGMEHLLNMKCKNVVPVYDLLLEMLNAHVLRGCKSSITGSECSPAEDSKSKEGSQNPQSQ
Chain of Peroxisome proliferator-activated receptor gamma (Homo sapiens) (P37231 whole entry, looked up, the tested form may be a part): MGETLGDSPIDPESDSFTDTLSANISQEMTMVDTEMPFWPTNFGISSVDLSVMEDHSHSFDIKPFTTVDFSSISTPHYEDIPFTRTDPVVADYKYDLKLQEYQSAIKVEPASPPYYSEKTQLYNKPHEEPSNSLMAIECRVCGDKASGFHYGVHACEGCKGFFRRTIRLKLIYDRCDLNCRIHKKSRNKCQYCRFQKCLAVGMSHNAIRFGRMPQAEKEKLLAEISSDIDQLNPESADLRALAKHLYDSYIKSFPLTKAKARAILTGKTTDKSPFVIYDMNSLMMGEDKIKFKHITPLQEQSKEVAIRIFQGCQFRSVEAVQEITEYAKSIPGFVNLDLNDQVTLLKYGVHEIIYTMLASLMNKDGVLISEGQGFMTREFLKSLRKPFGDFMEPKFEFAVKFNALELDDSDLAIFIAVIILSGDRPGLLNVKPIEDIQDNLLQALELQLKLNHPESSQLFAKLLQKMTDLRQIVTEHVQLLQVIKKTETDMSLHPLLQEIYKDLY
Chain of Bile acid receptor (Homo sapiens) (Q96RI1 whole entry, looked up, the tested form may be a part): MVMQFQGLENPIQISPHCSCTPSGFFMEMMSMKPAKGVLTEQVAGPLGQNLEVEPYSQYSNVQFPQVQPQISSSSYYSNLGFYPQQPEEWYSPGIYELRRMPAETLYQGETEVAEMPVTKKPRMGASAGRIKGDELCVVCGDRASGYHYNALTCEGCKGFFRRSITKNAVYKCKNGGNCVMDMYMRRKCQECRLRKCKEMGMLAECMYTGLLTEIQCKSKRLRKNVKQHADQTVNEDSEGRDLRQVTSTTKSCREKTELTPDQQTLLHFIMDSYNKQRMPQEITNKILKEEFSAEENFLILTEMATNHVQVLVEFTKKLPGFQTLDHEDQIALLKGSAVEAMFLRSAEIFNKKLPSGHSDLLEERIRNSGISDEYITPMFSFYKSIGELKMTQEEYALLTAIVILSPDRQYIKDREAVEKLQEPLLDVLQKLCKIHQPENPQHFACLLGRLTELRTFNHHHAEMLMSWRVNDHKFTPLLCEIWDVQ
Chain of Steroid hormone receptor ERR1 (Homo sapiens) (P11474 whole entry, looked up, the tested form may be a part): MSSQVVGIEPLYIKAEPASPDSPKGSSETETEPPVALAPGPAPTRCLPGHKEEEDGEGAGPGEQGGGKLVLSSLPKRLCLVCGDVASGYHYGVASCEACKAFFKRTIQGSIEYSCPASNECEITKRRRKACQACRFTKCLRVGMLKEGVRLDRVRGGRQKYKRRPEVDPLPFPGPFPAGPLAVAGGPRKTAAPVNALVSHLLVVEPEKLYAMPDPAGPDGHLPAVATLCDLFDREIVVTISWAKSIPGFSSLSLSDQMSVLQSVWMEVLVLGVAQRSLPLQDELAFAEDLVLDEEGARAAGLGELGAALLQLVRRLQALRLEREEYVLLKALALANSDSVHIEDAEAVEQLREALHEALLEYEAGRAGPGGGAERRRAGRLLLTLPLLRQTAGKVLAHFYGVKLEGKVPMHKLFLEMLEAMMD
Chain of Estrogen-related receptor gamma (Homo sapiens) (P62508 whole entry, looked up, the tested form may be a part): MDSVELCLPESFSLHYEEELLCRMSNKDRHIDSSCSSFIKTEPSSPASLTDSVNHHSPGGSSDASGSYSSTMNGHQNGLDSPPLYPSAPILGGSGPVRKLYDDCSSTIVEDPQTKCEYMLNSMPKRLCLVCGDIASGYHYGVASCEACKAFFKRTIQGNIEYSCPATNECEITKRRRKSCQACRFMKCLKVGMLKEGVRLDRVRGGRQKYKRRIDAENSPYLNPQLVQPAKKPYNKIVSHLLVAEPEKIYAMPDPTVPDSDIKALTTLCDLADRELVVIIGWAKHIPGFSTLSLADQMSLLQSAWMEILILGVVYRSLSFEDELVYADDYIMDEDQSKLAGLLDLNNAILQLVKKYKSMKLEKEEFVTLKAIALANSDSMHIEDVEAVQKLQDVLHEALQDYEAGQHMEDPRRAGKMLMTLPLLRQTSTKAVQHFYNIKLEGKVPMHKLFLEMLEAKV

For `CNC(=N[N+](=O)[O-])NCC1CCOC1` (centres undefined), the outcome in test [1], in test [2], in test [3], in test [4], in test [5] and in test [6] was inactive. In addition, the result in [7] and in test [8] was inactive.
Turning to `CC(C)(O)C#N`, the compound was called inactive in [2], in test [3], in test [4], in test [5], in test [9] and in [6]. The result in [7], in [10] and in [8] was inactive.
In the case of `COc1ncc(F)c2nc(S(=O)(=O)Nc3c(F)cccc3F)nn12`, the result in [11] and in test [8] was inactive.
On to `N#CC(c1ccccc1)c1ccccc1`, for which the compound was classed as inactive in test [12] and in [1].
In the case of `CC(O)CN(CC(C)O)CC(C)O` (centres undefined), the compound was called inactive in test [1], in test [3], in test [4], in test [5] and in [6].
The AC50 is the concentration at which the activity in the assay is half-maximal. Consider `O=C1C=CC(=O)C=C1`, for which the AC50 in test [13] was 12.8 µM (active); in [14], 33.4 µM (active); in [15] it was 35.6 µM (active); in [17], 1.68 µM (active) and 14.6 µM (active); in test [18], 34.9 µM (active); in test [19], 8.44 µM (active) and 20 µM (active). Besides, the half-maximal activity concentration (AC50) in test [10] is 73.5 µM (active). Further, the result in [13], in [14], in test [15], in test [16], in [18] and in test [8] was inactive.
With `CC(Cc1ccc(C(C)(C)C)cc1)CN1C[C@@H](C)O[C@@H](C)C1` (some centres undefined), the result in [12], in [20], in test [1], in [2], in [3] and in [9] was inactive. The compound was called inactive in [6], in test [7] and in test [8]. Besides, the figures for the AC50 in test [4] and in test [5] were 66.8 µM (active) and 81 µM (active), respectively.
With `CC1OC(C)OC(C)O1` (centres undefined), the call in test [12] and in [1] was inactive.
Turning to `C=CCN(CC=C)C(=O)C(Cl)Cl`, the outcome in [13], in test [14], in test [15], in [16], in test [17] and in test [18] was inactive. Moreover, the outcome in test [19], in test [2], in [3], in test [5], in test [9] and in [6] was inactive. For the same compound, the compound was called inactive in [10].
For the compound `COc1cc(OC)c(OC)cc1C=O`, the concentration at half-maximal activity (AC50) in test [11] was 27.6 µM (active). Moreover, the call in test [12] was inactive.
On to `COCC(=O)N(c1c(C)cccc1C)N1CCOC1=O`, for which the outcome in test [12], in [1], in [13], in test [14], in test [15] and in test [16] was inactive. Also, the result in [17], in test [18] and in [19] was inactive.
For the compound `COc1cc(OC)nc(Oc2cccc(Oc3nc(OC)cc(OC)n3)c2C(=O)O)n1`, the compound was classed as inactive in [1], in test [2], in [3], in [4], in test [5] and in test [9]. For the same compound, the outcome in test [6] and in test [7] was inactive.
